In PubChem BioAssay AID615 (Sanford-Burnham Center for Chemical Genomics, 2007):
The whole screen tested about 21,000 compounds, of which fewer than 10 were called active.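 How the source made its calls: active means inhibition above 50% at the 20 µM single-dose screen; inactive means the rest.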 The list is a sample of the results.

molecular target: Alkaline phosphatase, tissue-nonspecific isozyme (Homo sapiens) (UniProt P05186); experiment: human TNAP enzyme inhibitors, primary screen, biochemical, colorimetric, p-nitrophenol readout (AID 615); conditions: purified TNAP, pNPP hydrolysis, absorbance 405 nm; at 20 µM; stronger effect = higher value;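 further: 0% = DMSO only wells and 100% = 1 mM levamisole wells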
Sequence (P05186 whole entry, looked up): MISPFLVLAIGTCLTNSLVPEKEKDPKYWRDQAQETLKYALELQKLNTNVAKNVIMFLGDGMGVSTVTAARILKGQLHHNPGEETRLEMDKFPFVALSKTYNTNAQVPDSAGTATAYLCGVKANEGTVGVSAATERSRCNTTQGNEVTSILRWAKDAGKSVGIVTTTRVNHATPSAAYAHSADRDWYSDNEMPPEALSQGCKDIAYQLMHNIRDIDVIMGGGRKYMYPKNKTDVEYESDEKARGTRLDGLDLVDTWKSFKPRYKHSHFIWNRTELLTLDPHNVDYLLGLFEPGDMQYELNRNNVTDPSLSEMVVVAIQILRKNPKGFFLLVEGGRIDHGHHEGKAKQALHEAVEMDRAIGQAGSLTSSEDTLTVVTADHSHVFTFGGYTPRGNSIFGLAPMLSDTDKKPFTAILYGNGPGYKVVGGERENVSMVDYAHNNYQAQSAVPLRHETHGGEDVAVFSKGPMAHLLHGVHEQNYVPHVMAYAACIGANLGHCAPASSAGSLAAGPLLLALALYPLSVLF

inhibition, inactive:
CC(=O)N1CSCC1C(=O)O (configuration not stated) 8.6%
COc1ccc(O)c(C=Nc2cc(C)on2)c1 5.7%
O=C1CSC(=O)N1CCOCCN1C(=O)CSC1=O 4.8%
COc1ccc(C2CC(c3ccc(C)cc3)Nc3nc(N)nn32)cc1 (configuration not stated) 3.3%
CC1(C)CC(=O)C(C2=NC(C)(C)Cc3ccccc32)=C(O)C1 -1%
CCn1c(SCC(=O)NCc2ccco2)nnc1-c1ccc(N)cc1 0.2%
CCOc1cc(C)c(Cl)cc1S(=O)(=O)n1nnc2ccccc21 3.6%
CC1CCCN(C(=O)Cn2c(=O)oc3ccccc32)C1 (configuration not stated) 3.7%
O=C(Nc1c(Cl)cccc1Cl)C1CCC1 3.6%
Cc1cc(C)nc(SCc2ccccc2C#N)n1 1.7%
COc1ccccc1Nc1ncc(C(C)=O)c(C)n1 1.9%
O=C(O)CN(Cc1ccco1)S(=O)(=O)c1ccccc1 0%
CCC(=O)Nc1ccc(C(=O)Nc2ccc3c(c2)C(=O)N(CC2CCCO2)C3=O)cc1 (configuration not stated) 3.2%
CCCc1cc(=O)n2[nH]c(SCc3ccccc3)nc2n1 4.4%
N#Cc1nc(-c2ccc(OCc3ccccc3)cc2)oc1NCCCN1CCOCC1 4%
O=S(=O)(NCc1cccnc1)c1ccc(Br)s1 2.9%
Cc1ccc(C(=O)N2CCN(C3CCCCC3)CC2)s1 2.5%
COC(=O)c1cc(NC(=O)CN2CCC(C(N)=O)(N3CCCCC3)CC2)cc(C(=O)OC)c1 -6.8%
COc1cccc(NC(=O)c2ccccc2SC)c1 0.3%
COC(=O)c1ccc2c(c1)S(=O)(=O)NC(=NCCCN1CCOCC1)S2 3.7%
O=C(c1ccco1)N(Cc1nc2ccccc2c(=O)[nH]1)C1CCCC1 -5.2%
Cc1ccccc1OCCC(=O)Nc1c(C)n(C)n(-c2ccccc2)c1=O 0%
Cc1cc(C)c(C(=O)CN2C(=O)CCC2=O)cc1C 5%
O=S(=O)(c1ccccc1)N(CC(O)CN1CCCCC1)c1ccccc1 (configuration not stated) -1.4%
COC(=O)c1ccccc1NC(=O)c1ccccc1NS(C)(=O)=O 8.2%
COC(=O)c1cc(Cl)c(NC(=O)c2ccco2)cc1OC -4.4%
COc1cc(OC)cc(C(=O)Nc2ncc3c(n2)CC(C)(C)CC3=O)c1 3.1%
CC1CCCCC1NC(=O)CSc1nnc(N)s1 (configuration not stated) 0%
COc1ccc(CNC(=O)c2cc3c(=O)n4ccccc4nc3n(CC3CCCO3)c2=N)cc1 (configuration not stated) 0.4%
COc1c(F)c(F)c(-c2csc(N)n2)c(F)c1F 1%
COC(=O)c1cccc(NC(=O)CSc2nc(C)cc(=O)[nH]2)c1 6.2%
CC(NCCO)C(=O)C12CC3CC(CC(C3)C1)C2 (configuration not stated) 6.7%
CCn1nc(NC(=O)c2ccco2)c2cc3ccc(C)cc3nc21 4.2%
COc1ccc(CNC2CCCCC2)cc1 3.7%
CC(C)[C@H](NC(=O)Nc1ccc(S(N)(=O)=O)cc1)C(=O)O 4.9%
O=S(=O)(NCc1ccc2c(c1)OCO2)c1cccc2nsnc12 5.8%
Cc1ccc(S(=O)(=O)N2CCOCC2)cc1C(=O)NCc1ccc(F)cc1 0%
O=C(NCC1CCCO1)C(C(=O)c1ccccc1)n1cc(Cl)ccc1=O (configuration not stated) 6.1%
Cc1nnc(N(Cc2ccco2)C(=O)c2ccno2)s1 1.8%
O=C(Nc1ccc2c(c1)OCCO2)c1ccncc1 3.7%
CCOC(=O)c1sc(/N=C/Nc2nc(C)c(C(=O)OCC)s2)nc1C 0%
COc1ccc(N(Cc2cc3cc(OC)ccc3[nH]c2=O)S(C)(=O)=O)cc1 2.6%
O=C(CSc1ncccn1)NCCc1ccccc1 1.9%
CC12CCC(C(=O)N(CCC#N)CCC#N)(CC1=O)C2(C)C (configuration not stated) 5.5%
CNC(=O)CSc1nnc(CCc2ccccc2)n1-c1ccccc1 -9%
O=C(CCCOc1ccccc1)Nc1cccc(C(=O)O)c1 7.6%
CC(C)C[C@H](NC(=O)NCCc1ccc(Cl)cc1)C(=O)O 2.2%
Cc1cc(C)c2nc(SCCC#N)nc(C)c2c1 -0.5%
CCCCn1nnnc1NCc1cc(OC)c(OC)c(OC)c1 -0.6%
C=CCn1c(COc2ccccc2)nnc1SCC(=O)NCC(=O)OCC -6.9%
CC(=O)Cc1nsc(NC(=O)c2ccc(COc3ccc(C)cc3)o2)n1 1.5%
Cc1cc(NC(=O)c2cnn3cccnc23)n(-c2ccccc2)n1 3.9%
Cc1ccc(S(=O)(=O)N2CCC(C(=O)N[C@@H](C)C(=O)NCCc3ccccc3)CC2)cc1 -7.1%
CCC(CC)C(=O)Nc1cc(C(=O)OC)cc(C(=O)OC)c1 4.4%
CC(=O)N1CCN(CCN=CC2=C(O)CC(C)(C)CC2=O)CC1 5.5%
Cc1ccc2c(C(=O)CN3CCCC3)c(C)[nH]c2c1 -14.5%
O=C(O)CN(Cc1ccco1)S(=O)(=O)c1ccc(F)cc1 0.4%
COc1ccc(NC2CC(=O)N(C)C2=O)cc1 (configuration not stated) 3.1%
Cc1occc1C(=O)Nc1cccc(Cn2cccn2)c1 -2.4%
CC(=O)OCc1cc(=O)n(C)c(=O)n1C 1.6%
Nc1nnnn1/N=C/c1cccs1 0%
CC(C)c1nc(-c2ccccn2)no1 2.2%
CSCCC(NC(=O)c1ccc(=O)n(C)n1)c1nc2ccccc2[nH]1 (configuration not stated) -0.4%
CCc1ccccc1N(CC(=O)N1CCN(c2ccccc2F)CC1)S(C)(=O)=O 3.4%
Cc1cccc(N(CC(O)CN(C)C)S(=O)(=O)c2ccccc2)c1 (configuration not stated) 6%
CC(=O)Nc1nc(C)c(Cc2ccccc2)c(=O)[nH]1 0%
CC(C)C(c1nnnn1C1CCCC1)N1CCN(c2ccccc2F)CC1 (configuration not stated) 4.1%
